# Results as given in the supplement of paper PMC8728848.
# This is one part of a sample in which the strongest signals are shown more often than they occur.
# B1: Pwp5 ND (Candida glabrata) (protein)
# chain: MGSSHHHHHHSSGLVPRGSHMASANPVPLTNVCYFPEEYPRQAGFRAITAGLASTILQGSVDELLNYSGLSSLTTQQTTTTTPNFQLPTLPLPTNVYGLTVVPLYLLVQLQGYFVPPVSGQYTFSLENTNDAAIIFFGNPSAFPCGDLSAWPQASADDITVTDGTFPSRTLFLKAGVAYPMRISYYNSLGSGNLAVSFTDPGGTKRTNWNGYIWRYNSCSTCTYT
# Key:
# Test in all cases: glycan array binding signal (z-score within array); higher = stronger binding
# Conditions in all cases: glycan notation: IUPAC condensed, linker removed
# [1] = biological target: Gal(b1-4)GlcNAc(b1-3)Gal(b1-4)GlcNAc(b1-3)Gal(b1-4)GlcNAc
# Summary of the method: (§1)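 Glycan array data were curated from 3228 arrays in the Consortium for Functional Glycomics database and kept only where the protein sequence was available. Glycan names were converted to IUPAC-condensed notation, and columns mapping to the same glycan were averaged. The binding signal is a within-array Z-score, averaged across arrays of the same protein sequence at different concentrations or buffers and across linkers. Negative Z-scores can be read as non-binding.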
# [2] = biological target: Gal(b1-4)GlcNAc(b1-3)Gal(b1-4)GlcNAc(b1-3)Gal(b1-4)GlcNAc(b1-2)Man(a1-3)[Gal(b1-4)GlcNAc(b1-3)Gal(b1-4)GlcNAc(b1-3)Gal(b1-4)GlcNAc(b1-2)Man(a1-6)]Man(b1-4)GlcNAc(b1-4)[Fuc(a1-6)]GlcNAc
# Summary of the method: as §1
# Gal3S(b1-4)Glc = biological target: Gal3S(b1-4)Glc
# Summary of the method: as §1
# Gal6S(b1-3)GlcNAc = biological target: Gal6S(b1-3)GlcNAc
# Summary of the method: as §1
# [3] = biological target: GalNAc(a1-3)GalNAc(b1-3)Gal(a1-4)Gal(b1-4)Glc
# Summary of the method: as §1
# GalNAc(b1-4)Gal(b1-4)Glc = biological target: GalNAc(b1-4)Gal(b1-4)Glc
# Summary of the method: as §1
# [4] = biological target: GlcNAc(a1-4)Gal(b1-3)GlcNAc
# Summary of the method: as §1
# [5] = biological target: GlcNAc(b1-2)[GlcNAc(b1-4)]Man(a1-3)[GlcNAc(b1-2)Man(a1-6)]Man(b1-4)GlcNAc(b1-4)GlcNAc
# Summary of the method: as §1
# [6] = biological target: GlcNAc(b1-2)[GlcNAc(b1-6)]Man(a1-6)[GlcNAc(b1-2)Man(a1-3)]Man(b1-4)GlcNAc(b1-4)GlcNAc
# Summary of the method: as §1
# [7] = biological target: GlcNAc(b1-3)Gal(b1-4)GlcNAc(b1-3)Gal(b1-4)GlcNAc(b1-3)Gal(b1-4)GlcNAc(b1-2)[GlcNAc(b1-3)Gal(b1-4)GlcNAc(b1-3)Gal(b1-4)GlcNAc(b1-3)Gal(b1-4)GlcNAc(b1-6)]Man(a1-6)[GlcNAc(b1-3)Gal(b1-4)GlcNAc(b1-3)Gal(b1-4)GlcNAc(b1-3)Gal(b1-4)GlcNAc(b1-2)Man(a1-3)]Man(b1-4)GlcNAc(b1-4)[Fuc(a1-6)]GlcNAc
# Summary of the method: as §1
# [8] = biological target: GlcNAc(b1-3)[GlcNAc(b1-6)]Gal(b1-4)GlcNAc
# Summary of the method: as §1
# [9] = biological target: Man(a1-2)Man(a1-3)[Man(a1-2)Man(a1-6)]Man(a1-6)[Man(a1-2)Man(a1-2)Man(a1-3)]Man(b1-4)GlcNAc(b1-4)GlcNAc
# Summary of the method: as §1
# [10] = biological target: Man(a1-3)[Man(a1-6)]Man(a1-6)[Man(a1-3)]Man
# Summary of the method: as §1
# Man(b1-4)GlcNAc = biological target: Man(b1-4)GlcNAc
# Summary of the method: as §1
# [11] = biological target: Neu5Ac(a2-3)Gal(b1-3)GalNAc6S
# Summary of the method: as §1
# [12] = biological target: Neu5Ac(a2-3)Gal(b1-3)GlcNAc
# Summary of the method: as §1
# [13] = biological target: Neu5Ac(a2-3)Gal(b1-3)GlcNAc(b1-3)GalNAc
# Summary of the method: as §1
# [14] = biological target: Neu5Ac(a2-3)Gal(b1-3)[GlcNAc(b1-6)]GalNAc
# Summary of the method: as §1
# [15] = biological target: Neu5Ac(a2-3)Gal(b1-4)GlcNAc(b1-2)[Neu5Ac(a2-3)Gal(b1-4)GlcNAc(b1-6)]Man(a1-6)[Neu5Ac(a2-3)Gal(b1-4)GlcNAc(b1-2)Man(a1-3)][GlcNAc(b1-4)]Man(b1-4)GlcNAc(b1-4)GlcNAc
# Summary of the method: as §1
# [16] = biological target: Neu5Ac(a2-3)Gal(b1-4)GlcNAc(b1-3)Gal(b1-4)GlcNAc(b1-2)Man(a1-3)[Neu5Ac(a2-3)Gal(b1-4)GlcNAc(b1-3)Gal(b1-4)GlcNAc(b1-2)Man(a1-6)]Man(b1-4)GlcNAc(b1-4)GlcNAc
# Summary of the method: as §1
# [17] = biological target: Neu5Ac(a2-3)Gal(b1-4)GlcNAc(b1-3)Gal(b1-4)GlcNAc(b1-3)[Neu5Ac(a2-3)Gal(b1-4)GlcNAc(b1-3)Gal(b1-4)GlcNAc(b1-6)]GalNAc
# Summary of the method: as §1
# [18] = biological target: Neu5Ac(a2-3)Gal(b1-4)[Fuc(a1-3)]GlcNAc
# Summary of the method: as §1
# [19] = biological target: Neu5Ac(a2-3)Gal(b1-4)[Fuc(a1-3)]GlcNAc(b1-3)GalNAc
# Summary of the method: as §1
# [20] = biological target: Neu5Ac(a2-3)Gal(b1-4)[Fuc(a1-3)]GlcNAc6S
# Summary of the method: as §1
# [21] = biological target: Neu5Ac(a2-6)Gal(b1-4)GlcNAc(b1-2)[Neu5Ac(a2-6)Gal(b1-4)GlcNAc(b1-4)]Man(a1-3)[GlcNAc(b1-4)][Neu5Ac(a2-6)Gal(b1-4)GlcNAc(b1-4)Man(a1-6)]Man(b1-4)GlcNAc(b1-4)GlcNAc
# Summary of the method: as §1
# [22] = biological target: Neu5Ac(a2-6)Gal(b1-4)GlcNAc(b1-3)Gal(b1-4)GlcNAc(b1-3)Gal(b1-4)GlcNAc(b1-2)Man(a1-3)[Neu5Ac(a2-6)Gal(b1-4)GlcNAc(b1-3)Gal(b1-4)GlcNAc(b1-3)Gal(b1-4)GlcNAc(b1-2)Man(a1-6)]GalNAc
# Summary of the method: as §1
# [23] = biological target: Neu5Ac(a2-6)Gal(b1-4)GlcNAc(b1-6)GalNAc
# Summary of the method: as §1
# Neu5Ac(a2-8)Neu5Ac = biological target: Neu5Ac(a2-8)Neu5Ac
# Summary of the method: as §1
# [24] = biological target: Neu5Ac(a2-8)Neu5Ac(a2-3)[GalNAc(b1-4)]Gal(b1-4)Glc
# Summary of the method: as §1
binder,measurement,setting,value
B1,glycan array binding signal (z-score),[1],-0.555
same,glycan array binding signal (z-score),[2],3.19
same,glycan array binding signal (z-score),Gal3S(b1-4)Glc,-0.405
same,glycan array binding signal (z-score),Gal6S(b1-3)GlcNAc,-0.366
same,glycan array binding signal (z-score),[3],-0.548
same,glycan array binding signal (z-score),GalNAc(b1-4)Gal(b1-4)Glc,0.779
same,glycan array binding signal (z-score),[4],-0.557
same,glycan array binding signal (z-score),[5],-0.667
same,glycan array binding signal (z-score),[6],3.15
same,glycan array binding signal (z-score),[7],1.57
same,glycan array binding signal (z-score),[8],-0.152
same,glycan array binding signal (z-score),[9],-0.293
same,glycan array binding signal (z-score),[10],5.77
same,glycan array binding signal (z-score),Man(b1-4)GlcNAc,-0.41
same,glycan array binding signal (z-score),[11],-0.411
same,glycan array binding signal (z-score),[12],0.287
same,glycan array binding signal (z-score),[13],0.055
same,glycan array binding signal (z-score),[14],-0.173
same,glycan array binding signal (z-score),[15],13
same,glycan array binding signal (z-score),[16],-0.247
same,glycan array binding signal (z-score),[17],4.41
same,glycan array binding signal (z-score),[18],-0.271
same,glycan array binding signal (z-score),[19],-0.138
same,glycan array binding signal (z-score),[20],0.989
same,glycan array binding signal (z-score),[21],-0.613
same,glycan array binding signal (z-score),[22],3.34
same,glycan array binding signal (z-score),[23],3.96
same,glycan array binding signal (z-score),Neu5Ac(a2-8)Neu5Ac,0.246
same,glycan array binding signal (z-score),[24],0.315
